A selection: hits, their analogues and other compounds. The true share with any hit is near 2.4%.
Pf Dd2 growth: P. falciparum Dd2 growth inhibitors, primary screen, SYBR Green fluorescence, single dose replicates; 72 h; active compounds read low; 94,000 tested, 2.3% active; activity change, % at 10 µM; AID 1159554, 2015; in the data active = activity change below about -80%
C diff growth: C. difficile growth inhibitors, primary screen, HTS. Clostridium difficile clinical isolate growth, OD600, 24 h; active compounds read low. growth activity, negative = inhibition, % at 16 µg/mL (by protocol). 86,000 tested, 0.25% active;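 active = mean growth activity at or below -80% and every replicate also at or below -80%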;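 also: 0% = DMSO wells and -100% = levofloxacin 16 µg/mL wells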
The depositor's hits bear a star; ? = inconclusive; . = no result given.

SMILES	Pf Dd2 growth	C diff growth
Cc1noc(C)c1NC(=O)NCC[C@@H]1CC[C@H](NC(=O)c2ccccc2)[C@H](CO)O1	19.4	8.2
C[C@@H]1CCCCO[C@H](CN(C)S(=O)(=O)c2cccs2)[C@@H](C)CN([C@H](C)CO)C(=O)c2cc(NS(=O)(=O)c3cn(C)cn3)ccc2O1	16.0	5.3
Cc1ccc(S(=O)(=O)Nc2ccc3c(c2)C(=O)N([C@@H](C)CO)C[C@@H](C)[C@@H](CN(C)Cc2ccc(C(F)(F)F)cc2)OCCCC[C@H](C)O3)cc1	-80.9*	-3.5
C[C@@H]1CN([C@H](C)CO)C(=O)c2cc(NC(=O)c3ccncc3)ccc2O[C@@H](C)CCCCO[C@@H]1CN(C)C(=O)Nc1cccc2ccccc12	-90.2*	15.6
C[C@@H]1CN([C@@H](C)CO)C(=O)Cc2cc(NS(=O)(=O)c3ccc(F)cc3)ccc2O[C@H]1CN(C)Cc1ccc(C(=O)O)cc1	18.8	-0.7
CC(C)CC#Cc1ccc([C@@H]2[C@H]3CN(C(=O)c4ccccn4)CC(=O)N3[C@H]2CO)cc1	-24.7	-9.4
COc1ccc(C#Cc2cnc3c(c2)C(=O)N([C@H](C)CO)C[C@H](C)[C@H](CN(C)S(C)(=O)=O)O3)cc1OC	-27.8	4.6
COc1ccc2c3c([nH]c2c1)[C@H](CO)N(Cc1ccccc1F)CC31CN(C)C1	-53.4	-2.3
C[C@H](CO)N1C[C@H](C)[C@H](CN(C)C(=O)Cc2ccncc2)Oc2ncc(C#C[C@@H](C)O)cc2C1=O	8.3	-7.8
CCCc1cn(CC[C@H]2CC[C@@H](NS(=O)(=O)c3ccc(-c4ccccc4)cc3)[C@@H](CO)O2)nn1	-93.7*	-7.7
COc1cccc(S(=O)(=O)N(C)C[C@@H]2OCc3ccccc3-c3c(n(C)c4ccccc34)C(=O)N([C@H](C)CO)C[C@@H]2C)c1	-88.9*	-1.2
COc1ccc2c3c([nH]c2c1)[C@@H](CO)N(C(=O)Nc1ccc(F)cc1)CC31CN(C(=O)Cc2ccncc2)C1	0.5	-0.5
COc1ccc(S(=O)(=O)Nc2cccc3c2O[C@H](CN(C)Cc2ccc(-c4ccccc4)cc2)[C@H](C)CN([C@@H](C)CO)C3=O)cc1	-46.3	-12.1
CO[C@H]1CN(C)C(=O)c2cc(NC(=O)Nc3ccc(Cl)c(Cl)c3)ccc2OC[C@@H](C)NC[C@H]1C	-5.7	-97.4*
COc1ccc(CN(C)C[C@@H]2OCCCC[C@H](C)Oc3ccc(NC(=O)Nc4ccc(F)cc4)cc3C(=O)N([C@H](C)CO)C[C@@H]2C)cc1	-20.1	9.2
CCNC(=O)C[C@H]1CC[C@@H]2[C@H](COC[C@H](O)CN2C(=O)Nc2ccc(C(F)(F)F)cc2)O1	-28.9	-88.4*
COc1cccc(C#Cc2cnc3c(c2)C(=O)N([C@@H](C)CO)C[C@H](C)[C@@H](CN(C)C(=O)C2CCOCC2)O3)c1	-82.6*	0.3
COc1ccc(NC(=O)N2CCCCN3[C@H](C2)[C@@H](c2ccc(C#Cc4ccccc4)cc2)[C@@H]3CO)cc1	-73.0	23.0
C[C@@H]1CN([C@H](C)CO)C(=O)c2cc(C3=CCCC3)cnc2O[C@H]1CN(C)Cc1ccccc1C(=O)O	66.3	-3.1
COc1ccc(C#Cc2ccc([C@H]3[C@@H](CO)N4CCCCN(Cc5ccccc5F)C[C@H]34)cc2)cc1	-71.7	-99.8*
COc1ccc2c3c(n(C)c2c1)[C@@H](CO)N(S(C)(=O)=O)CC31CCN(Cc2cccnc2)CC1	-63.6	-4.8
CC(=O)N(C)C[C@@H]1Oc2ncc(-c3ccccc3C)cc2C(=O)N([C@@H](C)CO)C[C@@H]1C	32.7	-0.2
CCCN(C)C[C@@H]1OCCCC[C@@H](C)Oc2ccc(NS(=O)(=O)c3ccc(C)cc3)cc2C(=O)N([C@H](C)CO)C[C@@H]1C	-46.0	2.4
C[C@H]1CN([C@@H](C)CO)C(=O)c2cc(-c3ccncc3)cnc2O[C@H]1CN(C)S(=O)(=O)c1ccc(F)cc1	4.4	2.2
CN1c2ccc(C#Cc3cccnc3)cc2[C@@H]2[C@@H](CCN2C(=O)C2CCC2)[C@@H]1CO	-87.4*	-9.7
SMILES	Pf Dd2 growth	C diff growth
COc1ccc(C#Cc2ccc3c(c2)[C@H]2[C@H](CCN2C(=O)C2CCCCC2)[C@H](CO)N3)cc1	-37.0	-5.2
C[C@H]1CN([C@@H](C)CO)C(=O)c2c(c3ccccc3n2C)-c2ccccc2CO[C@@H]1CN(C)Cc1cccc(C(F)(F)F)c1	-81.6*	13.2
CO[C@H]1CN(C)C(=O)c2ccc(NS(C)(=O)=O)cc2OC[C@@H](C)N(CC2CCCCC2)C[C@@H]1C	8.0	.
COc1ccc(CN(C)C[C@H]2OCCCC[C@@H](C)Oc3ccc(NS(=O)(=O)c4ccc(OC)cc4)cc3C(=O)N([C@@H](C)CO)C[C@H]2C)cc1	-42.4	-5.7
C[C@H](CO)N1C[C@H](C)[C@@H](CN(C)Cc2ccccc2)Oc2ccc(NC(=O)Nc3ccc(F)cc3)cc2CC1=O	-88.3*	-0.5
CCCN(C)C[C@H]1OCCCC[C@H](C)Oc2ccc(NS(=O)(=O)c3ccc(F)cc3)cc2C(=O)N([C@@H](C)CO)C[C@@H]1C	-85.0*	11.8
C[C@H]1CN([C@@H](C)CO)C(=O)c2c(c3ccccc3n2C)-c2ccccc2CO[C@H]1CN(C)Cc1ccccc1C(F)(F)F	-69.4	5.9
C[C@@H]1CN([C@@H](C)CO)C(=O)c2cc(C#C[C@@H](C)O)cnc2O[C@@H]1CN(C)C(=O)Cc1ccccn1	37.2	-2.3
O=C(C[C@H]1C[C@H]2c3cc(NC(=O)Nc4ccccc4)ccc3O[C@H]2[C@H](CO)O1)NC1CCCCC1	-10.8	.
COc1cccc(NC(=O)N(C)C[C@H]2OCc3ccccc3-c3c(n(C)c4ccccc34)C(=O)N([C@H](C)CO)C[C@H]2C)c1	-48.7	-8.8
CCCNC(=O)C[C@@H]1CC[C@H]2[C@@H](COc3ccc(NC(=O)C4CCOCC4)cc3C(=O)N2C)O1	7.5	-3.5
C[C@@H]1CCCCO[C@H](CN(C)Cc2ccc(C(F)(F)F)cc2)[C@H](C)CN([C@@H](C)CO)C(=O)c2cc(NC(=O)CCC(F)(F)F)ccc2O1	?	10.7
COc1ccc(C#Cc2cccc(-c3nc(C(=O)N[C@@H]4CCN(Cc5ccccc5)C4)cc4c3[C@H](CCO)N(S(=O)C(C)(C)C)C4)c2)cc1OC (stereo partly drawn)	-84.4*	-3.4
C[C@H](CO)N1C[C@H](C)[C@H](CN(C)S(=O)(=O)c2ccc(F)cc2)Oc2ncc(C#CC(C)(C)O)cc2C1=O	1.8	1.5
C[C@@H]1CN([C@@H](C)CO)C(=O)c2cc(C#Cc3cccc(F)c3)cnc2O[C@@H]1CN(C)C(=O)C1CCOCC1	-11.0	-1.1
C[C@H](CO)N1C[C@H](C)[C@H](CN(C)Cc2ccc(-c3ccccc3)cc2)Oc2ccc(NC(=O)Nc3ccc4c(c3)OCO4)cc2CC1=O	-4.9	20.5
